Measured values taken from PubChem BioAssay AID1159580 (chemical genetic matrix, 2015).
The campaign covered roughly 5,500 compounds. About 2,000 (36%) were called active. Another 18% or so got no clear call; they are omitted. Rule as the data show it: active = normalized growth mostly below about 0.91 (no sharp cut-off); inconclusive = no clear call, values can overlap the other calls; inactive = mostly above about 0.92. The list shows a part of the results.

Test: chemical genetic growth profiling, strain panel (AID 1159580);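 also: tested at 20 µM; growth read once vehicle control cultures reached saturation at 30 °C; 1 = growth at the plate median or of vehicle wells; lower values mean less growth of the strain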
Details: growth OD
[1] = S. cerevisiae deletion strains, locus YAL040C, strain CLN3, stronger effect = lower value
[2] = S. cerevisiae deletion strains, locus YDR150W, strain NUM1, stronger effect = lower value
[3] = S. cerevisiae deletion strains, locus YDR363W, strain ESC2, stronger effect = lower value
[4] = S. cerevisiae deletion strains, locus YER002W, strain NOP16, stronger effect = lower value
[5] = S. cerevisiae deletion strains, locus YMR307W, strain GAS1, stronger effect = lower value
[6] = S. cerevisiae deletion strains, locus YNL153C, strain GIM3, stronger effect = lower value
[7] = S. cerevisiae deletion strains, locus YNL175C, strain NOP13, stronger effect = lower value
[8] = S. cerevisiae deletion strains, locus YNL197C, strain WHI3, stronger effect = lower value
[9] = S. cerevisiae deletion strains, locus YNL224C, strain SQS1, stronger effect = lower value
[10] = S. cerevisiae deletion strains, locus YNL322C, strain KRE1, stronger effect = lower value
[11] = S. cerevisiae deletion strains, locus YOR083W, strain WHI5 (second series), stronger effect = lower value
[12] = S. cerevisiae deletion strains, locus YPL241C, strain CIN2, stronger effect = lower value
[13] = S. cerevisiae deletion strains, locus YMR263W, strain SAP30, stronger effect = lower value
[14] = S. cerevisiae deletion strains, locus YPL055C, strain LGE1, stronger effect = lower value
[15] = S. cerevisiae deletion strains, locus YCL061C, strain MRC1 (second series), stronger effect = lower value
[16] = S. cerevisiae deletion strains, locus YGR078C, strain PAC10, stronger effect = lower value
[17] = S. cerevisiae deletion strains, locus YJR075W, strain HOC1, stronger effect = lower value
[18] = S. cerevisiae deletion strains, locus YAL013W, strain DEP1, stronger effect = lower value

Measured: normalized growth

CC[C@H](NC(=O)c1c(C)c(-c2ccccc2)nc2ccccc12)c1ccccc1
inactive: [1] 1.03 | [2] 0.987 | [3] 1.04 | [4] 1.02 | [5] 1.06 | [6] 0.979 | [7] 1.03 | [8] 1.04 | [9] 1 | [10] 0.995 | [11] 1.07 | [12] 0.987

CCCCCCCCCC[Si](C)(C)CCC(=O)NC(Cc1ccc(C)cc1)c1ccccc1 (stereo not drawn)
inactive: [1] 1.03 | [3] 0.974 | [13] 0.998 | [5] 1.01 | [7] 1.05 | [14] 1
active: [4] 1.11 [resistant] | [9] 1.17 [resistant]

CCCCCCCCCC(=O)NC(CN1CCOCC1)[C@H](O)c1ccccc1 (stereo partly drawn)
inactive: [1] 0.989 | [15] 0.987 | [2] 0.977 | [3] 0.942 | [4] 0.963 | [16] 0.97 | [13] 1 | [6] 0.941 | [7] 0.962 | [8] 0.944 | [9] 0.978 | [11] 0.971 | [14] 0.957

N#CC(C#N)=C(N)/C(C#N)=C/c1ccc(O)cc1
inactive: [1] 0.962 | [15] 0.998 | [3] 0.999 | [4] 1 | [16] 1 | S. cerevisiae deletion strains, locus YGR229C, strain SMI1, stronger effect = lower value 1.04 | [17] 0.957 | [13] 1 | [5] 1 | [7] 0.999 | [8] 0.989 | [9] 1 | [10] 0.99 | [11] 1.01 | [14] 1

N#C/C(=C\c1ccc(O)c(O)c1)C(=O)NCc1ccccc1
inactive: [18] 0.997 | [1] 0.984 | [15] 1 | [2] 1 | [3] 1 | [4] 1.01 | [16] 1.01 | [17] 0.992 | [13] 1.01 | [5] 1 | [6] 1.02 | [7] 1.01 | [8] 1.02 | [9] 0.999 | [11] 1.03 | [12] 1

CCOC(=O)/C(C#N)=C/c1ccc(Br)cc1
inactive: [18] 0.971 | S. cerevisiae deletion strains, locus YDL134C, strain PPH21, stronger effect = lower value 0.972 | [2] 0.893 | S. cerevisiae deletion strains, locus YLR058C, strain SHM2 (second series), stronger effect = lower value 0.977 | [13] 0.913 | [10] 0.967 | [14] 0.865 | S. cerevisiae strains, strain wild type, stronger effect = lower value 0.954
active: S. cerevisiae deletion strains, locus YBR229C, strain ROT2, stronger effect = lower value 0.805 | S. cerevisiae deletion strains, locus YDL101C, strain DUN1, stronger effect = lower value 0.875 | S. cerevisiae deletion strains, locus YEL061C, strain CIN8, stronger effect = lower value 0.754 | [16] 0.903 | S. cerevisiae deletion strains, locus YHR030C, strain SLT2, stronger effect = lower value 0.258 | S. cerevisiae deletion strains, locus YHR087W, strain rtc3, stronger effect = lower value 0.821 | S. cerevisiae deletion strains, locus YJL187C, strain SWE1, stronger effect = lower value 0.846 | S. cerevisiae deletion strains, locus YJR043C, strain POL32, stronger effect = lower value 0.851 | [17] 0.828 | S. cerevisiae deletion strains, locus YKL190W, strain CNB1, stronger effect = lower value 0.804 | S. cerevisiae deletion strains, locus YLR039C, strain RIC1, stronger effect = lower value 0.646 | S. cerevisiae deletion strains, locus YLR085C, strain ARP6, stronger effect = lower value 0.375 | S. cerevisiae deletion strains, locus YLR262C, strain YPT6, stronger effect = lower value 0.72 | S. cerevisiae deletion strains, locus YML094W, strain GIM5, stronger effect = lower value 0.828 | S. cerevisiae deletion strains, locus YMR219W, strain ESC1, stronger effect = lower value 0.926 | [6] 0.836 | S. cerevisiae deletion strains, locus YNL298W, strain CLA4 (second series), stronger effect = lower value 0.717 | S. cerevisiae deletion strains, locus YNR030W, strain Alg12, stronger effect = lower value 0.765 | S. cerevisiae deletion strains, locus YOL006C, strain TOP1, stronger effect = lower value 0.593 | [12] 0.717 | S. cerevisiae deletion strains, locus YPR135W, strain CTF4, stronger effect = lower value 0.585
